Results published in PubChem BioAssay AID1489 (National Center for Advancing Translational Sciences (NCATS), 2009).
Inconclusive results are not listed. Active and inactive are the calls of the source. Calls come from the whole dose curve; as a rule, active = well fitted antagonist curve with a large enough effect in the main read-out, with a control signal flat; inconclusive = small, poorly fitted or top-dose-only effect; inactive = no such curve, though single readings can be large or run the other way.

Target: Neuropeptide S receptor (Homo sapiens) (UniProt Q6W5P4)
Sequence (Q6W5P4 whole entry, looked up): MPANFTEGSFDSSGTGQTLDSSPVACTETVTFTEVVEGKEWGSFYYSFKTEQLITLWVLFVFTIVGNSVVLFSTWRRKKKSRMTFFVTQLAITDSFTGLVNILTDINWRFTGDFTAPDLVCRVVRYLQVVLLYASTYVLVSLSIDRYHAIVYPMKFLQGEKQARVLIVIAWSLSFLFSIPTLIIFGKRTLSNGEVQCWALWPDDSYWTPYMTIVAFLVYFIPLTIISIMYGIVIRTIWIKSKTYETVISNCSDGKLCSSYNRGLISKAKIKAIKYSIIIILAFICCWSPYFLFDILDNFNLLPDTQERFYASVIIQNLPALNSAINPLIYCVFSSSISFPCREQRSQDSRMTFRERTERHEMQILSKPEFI
Experiment: Confirmation Concentration-Response Assay for Antagonists of the Neuropeptide S Receptor: Calcium Signal Transduction
Conditions: CHO-NPSR cells, NPS-induced calcium flux, FDSS; series mostly up to 19.3 µM
Procedure, shortened: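 Calcium flux was measured by kinetic fluorescence in dye-loaded CHO-NPSR cells, first after compound addition (210 s), then after NPS challenge (60 nM in stimulation reagent, 140 s). Hill-equation fitting gave AC50.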

Potency, inactive:
Cc1cc(C)n(-c2nc(NC(C)C)nc(NC(C)C)n2)n1, Cc1cc(OCC(=O)c2ccc(Br)cc2)ccc1N1C(=O)CCC1=O, CC1(C)O[C@@H]2C[C@H]3[C@@H]4C[C@H](F)C5=CC(=O)CC[C@]5(C)[C@H]4[C@@H](O)C[C@]3(C)[C@]2(C(=O)CO)O1, CCC(C)(C)NC(=O)Cc1ccc(C)cc1, O=[N+]([O-])c1ccc(-c2nc(C(Cl)Cl)c3ccccc3n2)cc1, COc1ccc(C(=O)N(Cc2ccco2)Cc2cccs2)c(O)c1
